# Experimental data as given in PubChem BioAssay AID1851 (National Center for Advancing Translational Sciences (NCATS), 2009).
# Screen size: about 16,000 compounds; about 5,100 (32%) were called active. Roughly 25% stayed inconclusive and do not appear here. Some of the results follow. Unmarked numbers belong to inactive results. Calls follow the shape of the dose curve; as a rule, active = well fitted curve in the direction sought with a large enough effect; inconclusive = small, poorly fitted or top-dose-only effect, or effect the other way; inactive = no such curve, though single readings can be large or run the other way.
# Biological target: Cytochrome P450 3A4 (Homo sapiens) (UniProt P08684)
# Sequence (P08684 whole entry, looked up): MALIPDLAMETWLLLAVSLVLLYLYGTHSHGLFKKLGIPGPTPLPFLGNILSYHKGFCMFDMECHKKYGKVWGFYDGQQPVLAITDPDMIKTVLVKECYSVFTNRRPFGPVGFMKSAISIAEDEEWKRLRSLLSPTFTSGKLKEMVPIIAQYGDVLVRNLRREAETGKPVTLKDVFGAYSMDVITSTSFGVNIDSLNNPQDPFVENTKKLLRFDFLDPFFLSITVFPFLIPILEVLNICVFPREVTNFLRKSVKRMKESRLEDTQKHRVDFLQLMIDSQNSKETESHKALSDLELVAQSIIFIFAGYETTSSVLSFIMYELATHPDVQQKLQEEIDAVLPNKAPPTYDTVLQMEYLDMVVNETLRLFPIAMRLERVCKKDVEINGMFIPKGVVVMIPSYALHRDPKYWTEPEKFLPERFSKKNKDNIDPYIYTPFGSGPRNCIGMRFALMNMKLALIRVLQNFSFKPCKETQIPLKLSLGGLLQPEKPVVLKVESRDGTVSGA
# Test: Cytochrome panel assay with activity outcomes
# Conditions: recombinant CYP, pro-luciferin dealkylation, luminescence, p450-cyp3a4; series mostly up to 57.1 µM
# % is scaled to controls: 0 for no effect and ±100 for the full control effect.
SMILES,AC50,"activity, negative = inhibition"
Cc1cccc(-c2c3c(=O)n(C)c(=O)n(C)c3cn2C2CCCCC2)c1,7.94 µM (active),
CSc1nsc(/C=C/Nc2ccc(Cl)cc2)c1C#N,8.91 µM (active),
O=C(c1cccc(F)c1)N1CCC2(CCCN(c3ncccn3)C2)CC1,inactive,
COC(=O)c1ccccc1NC(=O)c1ccc(F)cc1,inactive,
CCC(C#CCN1CCCCC1)(CC)OCCC#N,inactive,
Cc1cccc(CNc2ccnc(-c3cccc(C#N)c3)n2)c1,1.26 µM (active),
CN1CCN(c2ncncc2-c2ccccc2Cl)CC1,1.58 µM (active),
C[C@]12C=CC(=O)C=C1CC[C@@H]1[C@H]3C[C@@H](O)[C@](O)(C(=O)CO)[C@@]3(C)C[C@H](O)[C@]12F,inactive,
COCCN(C(=O)C(C)C)c1nnc(-c2ccc(C)cc2)s1,inactive,
CN(C)CCCN1c2ccccc2Sc2cnccc21,1.58 µM (active),
Clc1ccc(CSc2nccn2Cc2ccccc2)cc1,7.08 µM (active),
Nc1nc(CSc2nnnn2-c2ccc(Cl)cc2)nc(N2CCOCC2)n1,3.98 µM (active),
c1ccc(CNc2ccnc(-c3cccnc3)n2)cc1,0.631 µM (active),
CC1(C)C(=O)N(CCN2CCC(C(=O)c3ccc(F)cc3)CC2)c2ccccc21,15.8 µM (active),
Cc1ccc(NC(=O)c2cc(NC(=O)CCC(=O)O)ccc2N2CCCCC2)cc1,inactive,
COc1ccc(-c2nc3cnc(N4CCN(C)CC4)nc3n(C3CC3)c2=O)cc1,inactive,
Cc1ccc(CN2CC34C=CC(O3)C(C(=O)NCc3ccc5c(c3)OCO5)C4C2=O)cc1 (stereo unspecified),0.251 µM (active),
O=c1cnc2cnc(N3CCOCC3)nc2n1C1CC1,inactive,
C=CC[C@@H]1C=C[C@H](O/N=C(\C)CCN2CCCCc3nc(C)c(C)cc32)[C@H](CO)O1,3.98 µM (active),
O=C(Cc1csc(Nc2nc(=S)[nH]c3ccccc23)n1)NCc1cccc(Cl)c1,1.78 µM (active),
CCc1ncc(CO)n1Cc1cccc2ccccc12,,-11.4% [at 11.4 µM]
COc1ccc(-c2cc(CNC(C)=O)on2)cc1,inactive,
COc1cccc(/C=N/NC(=O)c2c(-c3ccccc3)noc2C)c1,,-3.56% [at 2.29 µM]

SMILES,AC50,"activity, negative = inhibition"
Cc1ccc(S(=O)(=O)N[C@H]2COC(=O)C/C=C\[C@@H](C)[C@H](NS(=O)(=O)c3ccc(C)cc3)COC(=O)C/C=C\[C@H]2C)cc1,3.16 µM (active),
C/C(=N\N1CCN(C2c3ccccc3-c3ccccc32)CC1)c1ccncc1,1 µM (active),
CN(C)c1ncc2nc(-c3ccccc3)c(=O)n(Cc3ccc(F)cc3)c2n1,inactive,
O=C(Nc1cccc2ccccc12)/C(=C/c1ccc([N+](=O)[O-])cc1)NC(=O)c1ccccc1,1.12 µM (active),
CCCOc1cc(N)ccc1C(=O)OCCN(CC)CC,,-30.4% [at 25.6 µM]
Cc1nc2ccccc2nc1-c1ccc(N=[N+]([O-])c2ccc(-c3nc4ccccc4nc3C)cc2)cc1,,3.4% [at 11.4 µM]
CN(C)C(=O)c1ccc(-c2nc(N(C)Cc3ccco3)c3ccccc3n2)cc1,inactive,
COc1ccc2[nH]cc(CCNc3ncnc4ccc(-c5cccc(C#N)c5)cc34)c2c1,2.51 µM (active),
Cc1c(NC(=S)/C=C2\N(C)c3ccccc3C2(C)C)c(=O)n(-c2ccccc2)n1C,5.62 µM (active),
O=C(CNC(=O)c1cccs1)NCC(=O)OCc1ccc(Cl)cc1Cl,7.08 µM (active),
NC(N)=NC(N)=Nc1ccccc1 (tested in a mixture with another compound),,-12.3% [at 11.4 µM]
Clc1ccc(-n2nnnc2CN2CCOCC2)cc1,inactive,
O=C(N/N=C/C1C(c2ccccc2)C1(Cl)Cl)c1cccc(Br)c1 (stereo unspecified),12.6 µM (active),
NCCCC(=O)O,inactive,
Cc1ccc(OCC(=O)NNC(=O)CCc2ccccc2)cc1,inactive,
CCCn1cnc2c1c(=O)n(CCCCC(C)=O)c(=O)n2C,inactive,
COc1ccc(CNC(=O)c2cnc(C)cn2)cc1,2 µM (active),
CC(C)C(=O)NCCn1ccc2ccccc21,12.6 µM (active),
Cc1cc(NC(=O)CCN2C(=O)C3C4CCC(C4)C3C2=O)c(C)cc1Br (stereo unspecified),7.94 µM (active),
CN(CCO)c1nc(N)c2c(N)nc3c(c2c1C#N)CC(=O)N3C1CCCC1,10 µM (active),
O=C(c1ccncc1)N1CCC2(CC1)CCN(c1ncccn1)CC2,inactive,
NCCCCCCNS(=O)(=O)c1cccc2ccccc12,6.31 µM (active),
CC(=O)N1CCN(c2nc(C)nc3sc4c(c23)CCC(C)C4)CC1 (stereo unspecified),inactive,
